Experimental findings from PubChem BioAssay (Tox21) are described below.

Several values for one entry are separate records, joined by “and”; a condition that tells them apart may be missing. Equal values may be shown once. Results filed as inconclusive are left out. Where a call stands in place of a potency, no number is given. A structure can be active in one record and inactive in another. Activity calls are given as the source filed them. No rule for the calls is given here.
Potency is read from the fitted curve at half-maximal effect.

The assay is described as follows: qHTS assay to identify small molecule antagonists of the estrogen related receptor signaling pathway with the pleiotropic PPARgamma coactivator (PGC) from Tox21 10K library (AID 1224841). Also: actives are mostly falling curves and most rising ones were filed inactive; nearly all actives have a fitted effect of over 50% in size. The conditions noted are these: PGC/ERR reporter cell line, ONE-Glo luciferase, 18 h; series mostly up to 92.4 µM. An excerpt: U.S. Tox21 Program National Center for Advancing Translational Sciences [NCATS] NIH Chemical Genomics Center [NCGC] U.S. Environmental Protection Agency [EPA] National Institutes of Environmental Health Sciences [NIEHS] National Toxicology Program [NTP] U.S. Food and Drug Administration [FDA] Tox21 Assay Overview: Estrogen related receptors (ERRs), the first orphan nuclear receptors discovered, play an important role in the control of cellular energy metabolism. ERRs are required for high-energy production in response to the environmental challenges. The pleiotropic PPARgamma coactivator (PGC) is a major partner of ERR and a key regulator in energy homeostasis. Together they have been implicated in the etiology of metabolic disorders such as Type 2 diabetes and metabolic syndrome. ERR-alpha was also identified as an adverse marker for breast cancer progression; ERR-alpha-positive tumors have a poor prognosis. To screen and to identify environmental compounds that perturb the ERR and PGC/ERR signaling pathways could provide valuable information for potential therapeutic or preventive measures in the treatment of metabolic disease. For identifying PGC/ERR antagonists, PGC/ERR cell line (provided by NTP) has been used to screen Tox21 10K library.
Tox21 Assay Protocol Summary: The PGC/ERR cells were dispensed at 2,000 cells/5 ul/well in 1536-well white plates using a Multidrop dispenser. After the assay plates were incubated at a 37 C/5% CO2 incubator for 6 hours, 23 nL of compounds dissolved in DMSO, positive and negative controls or DMSO only was transferred to the assay plate by a pin tool. The plates were incubated at 37 C for 18 hours. 4 ul/well of One-Glo reagent was added into the assay plates using a Flying Reagent Dispenser. After 30-minute incubation at room temperature, the luminescence intensity in the plates was measured using a ViewLux plate reader.
In the case of `CCCCNC(=O)NS(=O)(=O)c1ccc(C)cc1`, the Potency result is “inactive”. With `O=c1[nH]cnc2c1ncn2[C@H]1CC[C@@H](CO)O1`, the Potency entry is “inactive”. For `Cc1ncc([N+](=O)[O-])n1C`, the Potency result was “inactive”. Regarding `CCCCCCc1ccc(O)cc1O`, the Potency entry is “inactive”. With `CCCCC1(COC(=O)CCC(=O)O)C(=O)N(c2ccccc2)N(c2ccccc2)C1=O`, the Potency entry is “inactive”. In the case of `Nc1ccc(O)c([N+](=O)[O-])c1`, the Potency entry was “inactive”.

As to `Cc1cccc(C)c1`, the Potency entry was “inactive”. Regarding `CN(C)C(=O)Nc1ccc(Cl)c(Cl)c1`, the Potency result was “inactive”. Consider `CCN(CC)C(=O)c1cccc(C)c1`, for which the Potency entry was “inactive”.

`CN1CCc2cccc3c2[C@H]1Cc1ccc(O)c(O)c1-3`: the Potency is 30.9 µM (active) and 20.4 µM (active) and 29.8 µM (active). `CCOc1ccc(NC(C)=O)cc1`: the Potency entry was “inactive”.

Consider `O=S1(=O)OC(c2ccc(O)cc2)(c2ccc(O)cc2)c2ccccc21`, for which the Potency is 54.5 µM (active) and 61.1 µM (active) and inactive. `Nc1c(N=Nc2ccc(-c3ccc(N=Nc4cc(S(=O)(=O)O)c5ccccc5c4N)cc3)cc2)cc(S(=O)(=O)O)c2ccccc12`: the Potency is 21.7 µM (active). On to `COc1ccc(C(Cl)=C(c2ccc(OC)cc2)c2ccc(OC)cc2)cc1`, for which the Potency is 27.2 µM (active) and 30.6 µM (active) and 23.7 µM (active). As to `CN(C)C(=S)SC(=S)N(C)C`, the Potency is 1.25 µM (active) and 1.22 µM (active) and 2.37 µM (active). In the case of `COc1ccc2c(c1)c(CC(=O)O)c(C)n2C(=O)c1ccc(Cl)cc1`, the Potency is 30.8 µM (active) and inactive. Next, `CC(C)NCC(O)c1ccc(O)c(O)c1` (centres undefined): “inactive”.

`CC1(C)O[C@@H]2C[C@H]3[C@@H]4CCC5=CC(=O)C=C[C@]5(C)[C@@]4(F)[C@@H](O)C[C@]3(C)[C@]2(C(=O)CO)O1`: the Potency entry was “inactive”. Then `C1=CC2C3C=CC(C3)C2C1` (centres undefined), with 60 µM (active); and `O=CC(=O)c1ccccc1`, with “inactive”. As to `CC(C)C(=O)Nc1ccc([N+](=O)[O-])c(C(F)(F)F)c1`, the Potency was 28.1 µM (active) and 30.6 µM (active) and 21.1 µM (active). For the compound `Cc1ncc([N+](=O)[O-])n1CCO`, the Potency entry is “inactive”. As to `CN[C@H]1CC[C@@H](c2ccc(Cl)c(Cl)c2)c2ccccc21`, the Potency result is “inactive”.

For `CN(C)CCOC(C)(c1ccccc1)c1ccccn1` (centres undefined), the Potency entry is “inactive”. Consider `Nc1c2c(nc3ccccc13)CCCC2`, for which the Potency entry is “inactive”. As to `NS(=O)(=O)c1cc2c(cc1Cl)NCNS2(=O)=O`, the Potency entry was “inactive”.

Consider `CCCCCCCCCCCCCCCC[N+](C)(C)Cc1ccccc1`, for which the Potency was 31.6 µM (active) and 24.8 µM (active) and 10.6 µM (active). Then `O=C(Nc1ncc([N+](=O)[O-])s1)c1cccs1`, with “inactive”; and `CS(=O)(=O)OCCCCOS(C)(=O)=O`, with 30.7 µM (active) and inactive.
